The values that follow come from PubChem BioAssay (NCATS).

Results filed as inconclusive are left out. Activity calls are given as the source filed them. Calls come from the whole dose curve; as a rule, active = well fitted cell-killing curve with a large enough effect; inconclusive = small, poorly fitted or top-dose-only effect, or effect the other way; inactive = no such curve, though single readings can be large or run the other way.
Potency is the fitted concentration of half-maximal effect.

A short description of this test: Quantitative High-Throughput drug screen in 47 multiple myeloma cell lines against the NCATS MIPE library collection: OPM1_PLB cell viability assay (AID 1918989). Note: nearly all actives have a fitted effect of over 40% in size. As to conditions: CellTiter-Glo, 48 h; series mostly up to 45.8 µM; viability (% of control): at the top concentration. Summed up:
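500 cells/well; MIPE 4.0 drugs pin-transferred; 48 h, 37C, 5% CO2. CellTiter-Glo, 5 min RT, luminescence. Controls: DMSO 100%, media 0%.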
With `O=C(OCC#CCSc1nnc(-c2cccc3ccccc23)o1)c1cc2ccccc2s1`, the “viability (% of control)” value is 113% (inactive).

Turning to `COCCOc1nc(-c2ccc(Cl)c(Cl)c2)n(-c2ccc(NC(=O)CCl)cc2)n1`, the Potency is 20.9 µM (active).

Consider `COc1ccc2c(Oc3ccc(NC(=O)c4c(C)n(CC(C)(C)O)n(-c5ccccc5)c4=O)cc3F)ccnc2c1`, for which the Potency is 18.7 µM (active).

In the case of `NC(=O)c1cccc(-c2cc(Nc3ccc(OC(F)(F)F)cc3)ncn2)c1`, the Potency was 18.7 µM (active).

With `CC1(C)CCC(CN2CCN(c3ccc(C(=O)NS(=O)(=O)c4ccc(NCC5CCOCC5)c([N+](=O)[O-])c4)c(Oc4cnc5[nH]ccc5c4)c3)CC2)=C(c2ccc(Cl)cc2)C1`, the Potency is 5.26 µM (active).

In the case of `O=C(Nc1cccc(Br)c1)c1cccc(S(=O)(=O)N2CCCCCC2)c1`, the Potency is 18.7 µM (active).

For the compound `Nc1ncnc2c1ncn2[C@@H]1O[C@@H](CO)[C@H](O)[C@H]1O`, the “viability (% of control)” value was 124% (inactive).

Take `CNC(=O)c1ccccc1Sc1ccc2c(C=Cc3ccccn3)n[nH]c2c1`: the Potency is 18.7 µM (active).

Consider `O=C(Nc1cc(Cl)cc2c1[nH]c1cnccc12)c1cccnc1`, for which the “viability (% of control)” value was 109% (inactive).

`O=C1NC(=O)C(=Cc2ccc3nccnc3c2)S1`: the Potency was 6.45 µM (active).

As to `CC(C)C(=O)Oc1ccc(CO)cc1[C@H](CCN(C(C)C)C(C)C)c1ccccc1`, the “viability (% of control)” value is 88.6% (inactive).

As to `Cc1ccccc1C(C(=O)NC1CCCCC1)N(C(=O)Cn1ccnc1C)c1cccc(F)c1` (centres undefined), the “viability (% of control)” value is 132% (inactive).

Consider `NC1CCC(Nc2nc(Nc3ccc(C(=O)N4CCCCC4)cc3)c3ncn(-c4cccc(F)c4)c3n2)CC1` (centres undefined), for which the “viability (% of control)” value is 134% (inactive).

Regarding `COc1cccc2c1CCCC2CCCN1CCN(C2CCCCC2)CC1` (centres undefined), the Potency was 20.9 µM (active).
